The list is not random: actives were taken first. Their share in the collection is about 10%.
ALDH1A1 block: qHTS Assay for Inhibitors of Aldehyde Dehydrogenase 1 (ALDH1A1); Aldehyde dehydrogenase 1A1 (Homo sapiens), P00352; Purified ALDH1A1, NADH fluorescence, propionaldehyde substrate; Potency, µM (series often up to 75.3 µM), inactives show top-dose activity, negative = inhibition, hits mostly inhibitors; hit rate 7.3% among 220,000; active means well fitted inhibition curve with a large enough effect, not every such curve was filed as active; inconclusive means small, poorly fitted or top-dose-only effect, or another doubt; inactive means no such curve, though single readings can be large or run the other way;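 further: potency means the concentration at half of the fitted maximal effect; plate controls were no enzyme wells and a reference inhibitor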
Target sequence (P00352 whole entry, looked up): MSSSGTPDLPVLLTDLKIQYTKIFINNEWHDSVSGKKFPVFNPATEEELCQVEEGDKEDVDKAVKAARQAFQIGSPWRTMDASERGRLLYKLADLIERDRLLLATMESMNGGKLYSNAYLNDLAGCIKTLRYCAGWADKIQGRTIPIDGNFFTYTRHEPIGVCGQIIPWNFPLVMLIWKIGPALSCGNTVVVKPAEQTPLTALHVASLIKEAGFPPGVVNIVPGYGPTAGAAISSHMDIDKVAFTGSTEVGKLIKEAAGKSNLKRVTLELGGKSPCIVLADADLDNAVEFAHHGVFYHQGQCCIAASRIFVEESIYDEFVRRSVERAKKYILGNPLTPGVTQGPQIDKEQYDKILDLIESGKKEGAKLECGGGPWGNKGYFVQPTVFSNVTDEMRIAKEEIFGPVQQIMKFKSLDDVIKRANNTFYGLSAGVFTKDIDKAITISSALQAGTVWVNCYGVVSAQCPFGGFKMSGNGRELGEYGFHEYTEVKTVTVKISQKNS
HPGD block: qHTS Assay for Inhibitors of HPGD (15-Hydroxyprostaglandin Dehydrogenase). purified HPGD, NADH fluorescence kinetic, PGE2 substrate. Potency, µM, without a hit: at the top dose activity change, negative = inhibition, hits mostly inhibitors. hit rate 4.3% among 150,000. 15-hydroxyprostaglandin dehydrogenase [NAD(+)] (Homo sapiens), P15428; active means well fitted inhibition curve with a large enough effect, not every such curve was filed as active; inconclusive means small, poorly fitted or top-dose-only effect, or another doubt; inactive means no such curve, though single readings can be large or run the other way; further: potency means the concentration at half of the fitted maximal effect
Target sequence (P15428 whole entry, looked up): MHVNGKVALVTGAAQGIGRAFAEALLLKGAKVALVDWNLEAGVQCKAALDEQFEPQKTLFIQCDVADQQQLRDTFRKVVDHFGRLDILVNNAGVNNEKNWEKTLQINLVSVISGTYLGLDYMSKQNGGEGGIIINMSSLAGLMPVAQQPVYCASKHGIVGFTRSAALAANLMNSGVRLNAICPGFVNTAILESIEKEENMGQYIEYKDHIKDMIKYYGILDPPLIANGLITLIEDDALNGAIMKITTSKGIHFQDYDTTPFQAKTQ
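20 nM HPGD preincubated 15 min at room temperature with compound in 50 mM Tris-HCl pH 8, 0.01% Tween 20. Started with 1 mM NAD+ and 30 uM prostaglandin E2; NADH fluorescence (360/450 nm) read 5 times over 30-s intervals, last minus first.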
12-hLO inh: qHTS Assay for Inhibitors of 12-hLO (12-human lipoxygenase); hit rate 0.12% among 150,000; AID 1452, 2008; Polyunsaturated fatty acid lipoxygenase ALOX12 (Homo sapiens), P18054; Potency, µM (doses to about 57.1 µM), inactives show top-dose activity change, negative = inhibition, hits mostly inhibitors; purified 12-hLO, xylenol orange hydroperoxide absorbance; further: potency means the concentration at half of the fitted maximal effect; nearly all actives have a fitted effect of over 55% in size
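Purified human 12hLO (150 nM final) was preincubated with compounds for 15 min at room temperature in 25 mM Hepes pH 7.0, 0.01% Triton X-100, then reacted with 40 uM arachidonic acid for 30 min. Hydroperoxide was detected with ferrous iron/xylenol orange.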
PNC inhibitor: High Content Assay for Compounds that inhibit the Assembly of the Perinucleolar Compartment; PC3M PTB-GFP, PNC prevalence imaging, 16 h; hits give low values; activity change (PNC), negative = inhibition, % at 10 µM; hit rate 3.1% among 140,000; AID 2417, 2010;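 active means readout at or below -70, meaning at least 70% loss of cells showing the perinucleolar compartment, a nuclear body marking cancer cells; inconclusive means readout between -30 and a set limit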;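 further: plate controls were DMSO wells for no effect and camptothecin positive control wells for full effect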
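Compounds are pinned in duplicate onto adhered PC3M cells stably expressing GFP-tagged PTB and incubated 16 h at 37 C. Cells are then fixed, nuclei stained with Hoechst, and PNC-positive cells counted.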
GLA spleen mod: qHTS Assay for Inhibitors and Activators of Human alpha-Galactosidase From Spleen Homogenate; Alpha-galactosidase A (Homo sapiens), P06280; human spleen homogenate, 4MU-alpha-Gal fluorescence, 40 min; Potency, µM (highest dose often 80 µM), without a hit: top-dose activity change, negative = inhibition, actives largely listed as inhibitors; hit rate 0.008% among 240,000; AID 2107, 2009;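 further: potency means the concentration at half of the fitted maximal effect; 0% = enzyme with vehicle and -100% = no enzyme basal signal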
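Spleen homogenate 1 ug + cpd (titration) + 4-MU-alpha-D-galactopyranoside 1 mM; 37C 40 min; 50 mM citrate/phosphate pH 5.0, 0.01% Tween-20; stop pH 10; fluorescence 365/440; AC50 via Hill.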
GLA inh pH 4.5: qHTS Assay for Inhibitors of Human alpha-Galactosidase at pH 4.5; Alpha-galactosidase A (Homo sapiens), P06280; purified enzyme, 4-MU-alpha-Gal fluorescence, pH 4.5; activity change, negative = inhibition, % at 105 µM; 230,000 tested, under 10 active; AID 1467, 2008;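 further: 0% = full activity with enzyme and -100% = basal without enzyme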
Active calls of the source: *; ? = inconclusive; . = no result given; [ ] = dose if it differs, or a comment. Unless noted, the call rests on the fitted dose curve; in most records, active means well fitted curve in the direction sought with a large enough effect; inconclusive means small, poorly fitted or top-dose-only effect, or another doubt; inactive means no such curve, though single readings can be large; an effect the other way counts as inactive or inconclusive. Unless noted, on the % scale 0 is the no-effect control and ±100 the full control effect.

SMILES	ALDH1A1 block	HPGD block	12-hLO inh	PNC inhibitor	GLA spleen mod	GLA inh pH 4.5
CC(C)CCC[C@@H](C)[C@H]1CC[C@H]2[C@@H]3CC=C4C[C@@H](O)CC[C@]4(C)[C@H]3CC[C@]12C	3%	-3%	-1%[0.00818 µM]	.	4%	-2
O=C(O)CCCc1ccc2ccc3ccccc3c2c1	3%[13.5 µM]	-11%	-1%[11.4 µM]	.	.	.
Cc1ccc(C2(c3ccc(C)cc3)CC2C(=O)Nc2ccc([N+](=O)[O-])cc2O)cc1 (stereo not drawn)	-9%	14µM*	-21%	-18	8%	-5
CCn1c(SCC(=O)Nc2ccc3c(c2)OCCO3)nnc1-c1ccccn1	?	-6%	-2%	-29	-4%	1
CC(C)(C)OC(=O)NCC12C=CC(O1)C1C(=O)N(Cc3ccccc3)C(=O)C12 (stereo not drawn)	3.2µM*	-11%	-2%	27	4%	-13
CCOC(=O)C1CCCN(C(=O)c2sc3nc(-c4ccc(F)cc4)cn3c2C)C1 (stereo not drawn)	10µM*	-44%	-5%	-2	-3%	2
CN(CC(=O)O)Cc1c[nH]c2ccccc12	19%[13.5 µM]	-2%	7%[11.4 µM]	.	.	.
COc1ccc(OC)c(S(=O)(=O)N2CCC(C(=O)NCCC3=CCCCC3)CC2)c1	22µM*	-10%	-6%	-100*	1%	3
Cc1nn(Cc2ccccc2)c2c1C(c1cccnc1)C(C#N)=C(N)O2 (stereo not drawn)	7.9µM*	-21%	4%	30	-4%	4
Cc1ccc2c(c1)C1C=CCC1C(C(=O)O)N2 (stereo not drawn)	?	20µM*	-3%	36	3%	-10
C[C@H](NCc1ccccc1)c1ccccc1	.	.	.	.	11%	.
Cc1noc(C)c1COC(=O)Cc1ccc(Cl)cc1	17%	-10%	-16%	23	3%	-5
CCn1c(N)c(C(=O)NCc2ccco2)sc1=S	14µM*	22µM*	-14%	?	8%	-2
Brc1ccc(-c2nc(-c3ccncc3)no2)o1	11%	-8%	-2%	-89*	2%	-3
O=C(O)Cn1c(SCc2cccc3ccccc23)nc2ccccc21	2%	25µM*	7%	94	2%	11
Cn1c(-c2ccccc2)c(C(=O)CCl)c2ccccc21	4µM*	.	.	.	0%	1
COc1ccccc1Cn1c(SCC(N)=O)nc2c(oc3ccccc32)c1=O	1.3µM*	.	.	.	-1%	2
Cc1ccc(CSCc2ccc(C(=O)NCCCN3CCOCC3)o2)cc1	-2%	.	.	.	4%	3
O=[N+]([O-])c1cccc(/C=N/n2c(C3CCCCC3)n[nH]c2=S)c1	-10%	2.5µM*	-1%	20	2%	3
Cc1cccc(-n2c(-c3ccncc3)n[nH]c2=S)c1C	?	.	.	.	6%	-4
Cc1ccc(C(=O)Nc2ccc(C(=O)N3CCCCC3)cc2)cc1	?	.	.	.	5%	-1
CCC(=O)c1ccc(OCc2ccc(C(=O)c3ccccc3)cc2)cc1	?	.	.	.	7%	-12
CCOc1ccc(N2C(=O)CC(Sc3ccccc3C(=O)O)C2=O)c([N+](=O)[O-])c1 (stereo not drawn)	1µM*	.	.	.	4%	-1
COc1cc(C2CC(=O)N3CN(Cc4ccco4)CSC3=C2C#N)ccc1OCc1ccccc1 (stereo not drawn)	7.9µM*	25µM*	-19%	-23	3%	-10
CC(C)Cn1c(N)c(C(=O)COC(=O)c2cc(C(F)(F)F)nc3c(C(F)(F)F)cccc23)c(=O)n(C)c1=O	2%	-18%	-3%	-23	4%	-3
SMILES	ALDH1A1 block	HPGD block	12-hLO inh	PNC inhibitor	GLA spleen mod	GLA inh pH 4.5
O=C(COC(=O)/C=C/c1ccc(Cl)cc1)NCCc1ccccc1	2%	-17%	-2%	-13	10%	-2
Cc1nc2cnc(N3CCN(C)CC3)nc2n(C)c1=O	?	.	.	.	14%	.
COc1ccc(C(=O)NCc2cccnc2)cc1OC	25µM*	-13%	2%	?	0%	6
O=C(CNC(=S)N(CCCN1CCOCC1)Cc1cccs1)N1CCCC1	5%	.	.	.	-5%	1
CC(=O)NC(NC(C)=O)c1ccc(Br)cc1	9%	-7%	-5%	36	6%	4
Cc1ccc2[nH]c(=O)c(CN(Cc3ccco3)C(=O)c3ccncc3)cc2c1	-15%	-17%	-6%	-23	-20%	-17
c1ccc2nc(-c3nc4ccccc4o3)ccc2c1	?	?	-2%	-107*	4%	-3
Cc1nn2c(C(F)(F)F)cc(-c3ccc(Cl)cc3)nc2c1C(=O)N1CCOCC1	11µM*	?	4%	?	2%	-11
O=C(CN1CCOCC1)N1CCN(c2nnc(-c3ccccc3)c3ccccc23)CC1	13µM*	2%	1%	-12	7%	1
CC1CCN(C(=O)c2ccc(NC(=O)C3CCCO3)cc2)CC1 (stereo not drawn)	?	0.71µM*	-4%	?	5%	-11

Assay outcomes as filed in PubChem BioAssay.
